Experimental data taken from ChEMBL document CHEMBL3988442, “University of Dundee, Small-Polar-MMV Screening Library” (2021).
For some of these results: Entries with a potency or affinity are not part of this list.

How the values were obtained:
Design in all cases: scale not given: direction of the effect not stated beside the values
[1] = biological target: Protein translocase subunit SecA (Escherichia coli (strain K12)) (UniProt P10408); experiment: Assay to Identify E. coli SecA ATPase Inhibitors; assay type: functional; conditions: 30 µM
Chain of Protein translocase subunit SecA (Escherichia coli (strain K12)) (P10408 whole entry): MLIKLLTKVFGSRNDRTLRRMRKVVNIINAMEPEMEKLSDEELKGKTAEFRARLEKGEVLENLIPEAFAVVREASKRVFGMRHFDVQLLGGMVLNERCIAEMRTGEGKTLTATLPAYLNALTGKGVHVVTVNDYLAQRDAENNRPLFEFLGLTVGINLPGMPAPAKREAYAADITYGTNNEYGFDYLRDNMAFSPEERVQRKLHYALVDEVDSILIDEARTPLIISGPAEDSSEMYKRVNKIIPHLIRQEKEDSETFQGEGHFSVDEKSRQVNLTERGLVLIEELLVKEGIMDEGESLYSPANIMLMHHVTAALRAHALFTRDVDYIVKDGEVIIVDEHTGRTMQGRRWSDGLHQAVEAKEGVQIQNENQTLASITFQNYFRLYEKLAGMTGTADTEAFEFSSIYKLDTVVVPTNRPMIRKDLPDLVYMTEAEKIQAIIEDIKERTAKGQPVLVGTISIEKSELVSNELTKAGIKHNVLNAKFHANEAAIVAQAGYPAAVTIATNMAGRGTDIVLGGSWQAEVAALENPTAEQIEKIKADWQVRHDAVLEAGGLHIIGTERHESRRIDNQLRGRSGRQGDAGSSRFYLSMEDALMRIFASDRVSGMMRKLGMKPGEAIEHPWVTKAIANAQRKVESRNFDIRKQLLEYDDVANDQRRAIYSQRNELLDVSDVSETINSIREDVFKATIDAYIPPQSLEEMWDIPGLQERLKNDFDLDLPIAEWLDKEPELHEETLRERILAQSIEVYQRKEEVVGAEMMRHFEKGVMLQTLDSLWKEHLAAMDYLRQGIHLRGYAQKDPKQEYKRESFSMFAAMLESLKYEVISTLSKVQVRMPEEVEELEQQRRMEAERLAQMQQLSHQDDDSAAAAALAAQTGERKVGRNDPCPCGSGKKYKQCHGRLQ

[2] = biological target: T1, Ubiquitin-activating enzyme e1, putative (Leishmania donovani (strain BPK282A1)) (UniProt E9BSI1); experiment: Leishmania donovani Ubiquitin Activating Enzyme (LdE1); assay type: functional; conditions: 30 µM
T1 sequence (whole entry): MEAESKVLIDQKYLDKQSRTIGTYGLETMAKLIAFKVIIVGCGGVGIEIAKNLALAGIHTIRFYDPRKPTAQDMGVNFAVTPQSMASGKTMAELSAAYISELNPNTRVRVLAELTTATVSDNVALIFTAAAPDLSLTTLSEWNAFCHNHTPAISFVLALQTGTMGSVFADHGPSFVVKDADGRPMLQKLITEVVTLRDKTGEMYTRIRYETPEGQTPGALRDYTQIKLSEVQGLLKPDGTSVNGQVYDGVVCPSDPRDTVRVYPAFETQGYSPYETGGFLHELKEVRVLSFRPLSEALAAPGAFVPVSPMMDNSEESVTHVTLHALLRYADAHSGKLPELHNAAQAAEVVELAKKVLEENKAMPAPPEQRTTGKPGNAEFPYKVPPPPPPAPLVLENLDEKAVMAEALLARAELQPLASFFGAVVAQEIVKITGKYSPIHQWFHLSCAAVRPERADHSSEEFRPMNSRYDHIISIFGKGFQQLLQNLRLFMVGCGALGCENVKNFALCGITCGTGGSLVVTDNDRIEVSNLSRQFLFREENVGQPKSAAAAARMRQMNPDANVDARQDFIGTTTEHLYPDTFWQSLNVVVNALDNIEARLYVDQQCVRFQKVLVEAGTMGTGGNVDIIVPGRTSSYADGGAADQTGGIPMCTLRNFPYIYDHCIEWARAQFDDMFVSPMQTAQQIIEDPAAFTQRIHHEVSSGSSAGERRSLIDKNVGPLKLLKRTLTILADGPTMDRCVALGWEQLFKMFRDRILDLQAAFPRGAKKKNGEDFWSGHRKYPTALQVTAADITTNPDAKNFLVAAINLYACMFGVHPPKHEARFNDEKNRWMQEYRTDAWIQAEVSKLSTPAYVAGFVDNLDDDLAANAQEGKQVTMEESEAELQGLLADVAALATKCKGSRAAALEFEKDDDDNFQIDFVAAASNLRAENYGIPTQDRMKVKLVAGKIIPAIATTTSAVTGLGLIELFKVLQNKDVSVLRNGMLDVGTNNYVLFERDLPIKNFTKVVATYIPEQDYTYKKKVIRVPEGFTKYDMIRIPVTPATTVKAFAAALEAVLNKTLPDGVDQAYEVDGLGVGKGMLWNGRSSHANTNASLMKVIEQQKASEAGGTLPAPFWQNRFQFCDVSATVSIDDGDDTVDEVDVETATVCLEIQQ

[3] = biological target: AMP-activated protein kinase, AMPK (Homo sapiens) (UniProt P54646+O43741+P54619+Q9UGJ0+Q9Y478+Q13131+Q9UGI9); experiment: AMP-dependent Kinase enzyme assay. An in vitro enzyme assay that detects ADP turnover that is directly proportional to AMPK activity. This uses naive AMPK that is activated during the assay with MK-8722; assay type: functional; conditions: 30 µM
[4] = biological target: Sialic acid-binding Ig-like lectin 9 (Homo sapiens) (UniProt Q9Y336); experiment: Hs-Siglec9 ALPHAscreen SOP 20170721; conditions: 10 µM
Chain of Sialic acid-binding Ig-like lectin 9 (Homo sapiens) (Q9Y336 whole entry): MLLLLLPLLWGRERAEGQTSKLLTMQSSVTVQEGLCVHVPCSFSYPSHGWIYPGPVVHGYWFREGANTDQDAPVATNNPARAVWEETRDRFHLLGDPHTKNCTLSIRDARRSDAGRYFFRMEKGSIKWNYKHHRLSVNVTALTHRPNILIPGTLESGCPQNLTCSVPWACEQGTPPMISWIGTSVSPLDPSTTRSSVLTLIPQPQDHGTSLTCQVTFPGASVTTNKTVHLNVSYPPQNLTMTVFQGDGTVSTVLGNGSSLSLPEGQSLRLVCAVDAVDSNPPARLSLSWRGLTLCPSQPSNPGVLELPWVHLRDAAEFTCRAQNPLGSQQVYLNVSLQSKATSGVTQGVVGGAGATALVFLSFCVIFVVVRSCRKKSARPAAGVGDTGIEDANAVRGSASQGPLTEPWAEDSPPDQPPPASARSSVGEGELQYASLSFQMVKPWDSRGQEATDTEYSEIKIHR

Trypanosoma cruzi = experiment: Trypanosoma cruzi phosphomannomutase and mannose-1-phosphate guanylyltransferase assay; assay type: functional; conditions: 10 µM
[5] = biological target: T2, Arginase-2, mitochondrial (Homo sapiens) (UniProt P78540); experiment: in vitro enzyme assay to detect the production of urea directly proportional to the activity of Arginase II; assay type: functional; conditions: 33.3 µM; also: in the data most compounds retested in dose-response had high values
T2 sequence (whole entry): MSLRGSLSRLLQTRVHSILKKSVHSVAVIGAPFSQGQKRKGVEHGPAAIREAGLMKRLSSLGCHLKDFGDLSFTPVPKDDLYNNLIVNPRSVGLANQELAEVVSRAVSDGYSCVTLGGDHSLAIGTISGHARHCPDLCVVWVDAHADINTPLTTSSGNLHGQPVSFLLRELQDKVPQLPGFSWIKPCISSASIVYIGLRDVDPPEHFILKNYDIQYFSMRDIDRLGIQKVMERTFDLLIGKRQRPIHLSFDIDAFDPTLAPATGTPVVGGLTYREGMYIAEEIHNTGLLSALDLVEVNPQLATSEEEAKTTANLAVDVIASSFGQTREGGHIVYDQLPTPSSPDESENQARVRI

[6] = biological target: T3, Proteasome subunit beta (Trypanosoma cruzi) (UniProt O96673); experiment: Trypanosoma cruzi proteasome chymotrypsin-like activity (TcProtChymo) assay.; also: in the data most compounds retested in dose-response had high values; assay type: functional; conditions: 9.37 µM
T3 sequence (whole entry): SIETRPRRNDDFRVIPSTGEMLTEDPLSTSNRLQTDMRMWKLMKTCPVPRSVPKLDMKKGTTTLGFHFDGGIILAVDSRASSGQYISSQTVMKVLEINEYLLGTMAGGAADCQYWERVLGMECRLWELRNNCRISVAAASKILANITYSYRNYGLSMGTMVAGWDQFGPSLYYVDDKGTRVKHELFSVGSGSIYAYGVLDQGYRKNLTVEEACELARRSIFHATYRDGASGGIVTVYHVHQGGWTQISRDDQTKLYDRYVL

Homo sapiens = organism: Homo sapiens; experiment: To identify inhibition of the IFN signalling (Jak-Stat) pathway via expression of an eGFP reporter gene under the control of an IFN-stimulated response element (ISRE) containing MxA promoter.; assay type: functional; conditions: 30 µM
[7] = biological target: T4, Tyrosyl-tRNA synthetase, putative (Trypanosoma cruzi (strain CL Brener)) (UniProt Q4DSP6); experiment: Trypanosoma cruzi tyrosyl tRNA synthetase (TcYRS) _High Tyrosine SOP; assay type: functional; conditions: 30 µM; also: in the data most compounds retested in dose-response had high values
T4 sequence (whole entry): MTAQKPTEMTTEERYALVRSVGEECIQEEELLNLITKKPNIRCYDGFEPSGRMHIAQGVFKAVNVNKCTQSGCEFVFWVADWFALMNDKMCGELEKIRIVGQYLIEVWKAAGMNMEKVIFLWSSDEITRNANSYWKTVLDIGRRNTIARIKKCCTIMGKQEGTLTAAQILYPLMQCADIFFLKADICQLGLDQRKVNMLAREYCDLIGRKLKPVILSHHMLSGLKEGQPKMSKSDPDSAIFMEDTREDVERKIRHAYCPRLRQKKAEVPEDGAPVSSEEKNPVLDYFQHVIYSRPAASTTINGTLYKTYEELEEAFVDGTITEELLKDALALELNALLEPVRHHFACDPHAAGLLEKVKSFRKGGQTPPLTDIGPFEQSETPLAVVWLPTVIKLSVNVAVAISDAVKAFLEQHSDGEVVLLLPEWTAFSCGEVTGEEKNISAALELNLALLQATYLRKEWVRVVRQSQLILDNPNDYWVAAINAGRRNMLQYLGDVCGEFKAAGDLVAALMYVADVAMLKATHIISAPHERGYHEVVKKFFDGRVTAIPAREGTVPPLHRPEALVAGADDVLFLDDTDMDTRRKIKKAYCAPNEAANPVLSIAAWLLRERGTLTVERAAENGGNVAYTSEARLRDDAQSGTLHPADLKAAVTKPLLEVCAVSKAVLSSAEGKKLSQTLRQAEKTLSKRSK

[8] = biological target: T4, Tyrosyl-tRNA synthetase, putative (Trypanosoma cruzi (strain CL Brener)); experiment: Trypanosoma cruzi tyrosyl tRNA synthetase (TcYRS) SOP; assay type: functional; conditions: 30 µM
[9] = biological target: Chromo domain-containing protein 1 (Saccharomyces cerevisiae (strain ATCC 204508 / S288c) (Baker's yeast)) (UniProt P32657); experiment: ScCHD-1 Enzyme Inhibition Assay; assay type: functional; conditions: 30 µM; also: in the data most compounds retested in dose-response had high values
Chain of Chromo domain-containing protein 1 (Saccharomyces cerevisiae (strain ATCC 204508 / S288c) (Baker's yeast)) (P32657 whole entry, the tested form may be a part): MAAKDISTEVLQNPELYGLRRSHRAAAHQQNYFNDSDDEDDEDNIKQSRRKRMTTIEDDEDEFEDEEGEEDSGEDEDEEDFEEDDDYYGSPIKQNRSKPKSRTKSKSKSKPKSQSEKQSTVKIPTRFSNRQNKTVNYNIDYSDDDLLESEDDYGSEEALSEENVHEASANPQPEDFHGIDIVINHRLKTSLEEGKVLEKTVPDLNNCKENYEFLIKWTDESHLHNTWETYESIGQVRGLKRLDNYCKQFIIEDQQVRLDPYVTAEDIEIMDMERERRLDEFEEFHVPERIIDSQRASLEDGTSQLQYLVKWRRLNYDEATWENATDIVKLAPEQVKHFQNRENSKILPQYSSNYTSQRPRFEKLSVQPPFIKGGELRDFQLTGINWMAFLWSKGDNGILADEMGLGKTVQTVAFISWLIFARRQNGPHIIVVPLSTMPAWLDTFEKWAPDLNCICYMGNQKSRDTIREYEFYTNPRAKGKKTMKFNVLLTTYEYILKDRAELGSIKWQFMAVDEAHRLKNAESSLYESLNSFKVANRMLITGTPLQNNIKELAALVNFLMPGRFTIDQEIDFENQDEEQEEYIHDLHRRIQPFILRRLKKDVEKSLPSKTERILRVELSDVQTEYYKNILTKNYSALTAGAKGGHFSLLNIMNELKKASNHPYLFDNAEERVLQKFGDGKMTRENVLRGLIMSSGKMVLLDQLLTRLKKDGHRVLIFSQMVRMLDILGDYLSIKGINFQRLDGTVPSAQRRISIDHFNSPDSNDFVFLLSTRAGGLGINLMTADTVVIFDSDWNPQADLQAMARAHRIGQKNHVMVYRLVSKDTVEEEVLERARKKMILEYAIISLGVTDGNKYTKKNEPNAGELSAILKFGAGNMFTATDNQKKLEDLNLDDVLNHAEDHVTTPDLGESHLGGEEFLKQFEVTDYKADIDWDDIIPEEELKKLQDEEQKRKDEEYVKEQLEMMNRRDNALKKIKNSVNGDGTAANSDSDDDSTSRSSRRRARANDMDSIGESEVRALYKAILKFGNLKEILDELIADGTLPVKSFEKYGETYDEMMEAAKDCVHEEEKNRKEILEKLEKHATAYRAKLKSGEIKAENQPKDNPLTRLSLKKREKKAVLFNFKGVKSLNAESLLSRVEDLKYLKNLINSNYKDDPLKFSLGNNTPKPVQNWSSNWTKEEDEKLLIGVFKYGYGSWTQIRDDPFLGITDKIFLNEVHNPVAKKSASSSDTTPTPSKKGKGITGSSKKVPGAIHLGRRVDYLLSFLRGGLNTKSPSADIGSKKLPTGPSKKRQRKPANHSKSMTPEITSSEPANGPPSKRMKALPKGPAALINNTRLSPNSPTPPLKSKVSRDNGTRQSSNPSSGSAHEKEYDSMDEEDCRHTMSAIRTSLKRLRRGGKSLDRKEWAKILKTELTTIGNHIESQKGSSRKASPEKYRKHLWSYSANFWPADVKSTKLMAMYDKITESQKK

Row | Structure (SMILES) | Percent Effect [1] | Percent Effect [2] | Percent Effect [3] | Percent Effect [4] | Percent Effect (Trypanosoma cruzi) | Percent Effect [5] | Percent Effect [6] | Percent Effect (Homo sapiens) | Percent Effect [7] | Percent Effect [8] | Percent Effect [9]
1 | COCCN1CC[C@@H]2OC[C@H](C(=O)NCc3cccs3)C[C@@H]2C1 | 0.484% | 13.5% | 0.443% | -15.8% | -3.23% | 1.59% | 8.3% | -0.0889% | -2.16% | 5.13% | -5%
2 | CC(=O)c1ccc(N2CCC(CO)(CCOc3ccccc3)CC2)nc1 | -4.34% | 0% | 3.88% | 4.67% | -3.05% | 20.7% | 9.48% | 20.6% | 3.23% | 8.64% | 1.85%
3 | Cc1ccc(N2CCCN(C(=O)C(C(C)C)n3cncn3)CC2)nn1 (stereo not given) | -1.22% | 16.2% | -7.95% | 9.29% | 3.62% | 2.03% | 9.16% | 9.49% | 7.92% | 25.6% | -6.51%
4 | Cc1nc(CN2CCOC(c3nc(C(C)C)n[nH]3)C2)oc1C (stereo not given) | -1.29% | 5.06% | 3.22% | 7.38% | 2.74% | 2.66% | 1.72% | -4.74% | 3.45% | 8.86% | -3.77%
5 | Cc1nc(Nc2ncccn2)cc(C2CCCN2C2CCOCC2)n1 (stereo not given) | -5.08% | 6.76% | 3.91% | 3.68% | 0.593% | -3.48% | -1.72% | 13.7% | 9.68% | 11.7% | -3.64%
6 | CNS(=O)(=O)c1cccc(C(C)NCc2ccccc2)c1 (stereo not given) | -0.281% | -2.7% | 1.68% | -2.19% | -5.08% | 1.67% | 3.63% | -5.59% | 2.97% | 1.22% | -1.16%
7 | Cc1ncsc1CN1CC[C@H]2OCC[C@@]2(C(=O)NC(C)C)C1 | -3.99% | 0% | 6.03% | -6.45% | -3.25% | 0.645% | 0.87% | 30.1% | -1.06% | -8.97% | 0.0917%
8 | CO[C@@H]1CC[C@H]2[C@H]1OCCN2C(=O)c1ccc(C)o1 | 2.4% | 10.4% | 173% | -12.1% | -7.2% | -11% | 14.1% | 22.1% | -3.17% | -1.28% | -14%
9 | CCc1nccn1C1CCCN(C(=O)CCc2nccs2)C1 (stereo not given) | -2% | -5.41% | -10.8% | 5.59% | -0.66% | -6.81% | 5.77% | 1.54% | 1.48% | 1.24% | -1.72%
10 | CC(C)Oc1ccccc1CNC(=O)N1CCC(n2cncn2)CC1 | -9.7% | 11.4% | -5.06% | -3.04% | 3.79% | -2.37% | 17.3% | 7.86% | 5.21% | 12.7% | -29.4%
11 | O=C(COCC1CC1)N1CCCC(n2cccn2)C1 (stereo not given) | -2.32% | 13.9% | 1.73% | -2.9% | -2.36% | 2.8% | 13.4% | -5.32% | -1.04% | -7.59% | -22.9%
12 | O=C(c1ccc(-n2cccn2)nc1)N1CCCN(c2cccnn2)CC1 | -2.01% | 0% | 6.8% | -1.08% | -6.76% | 1.47% | 13% | -7.18% | -0.952% | 0% | -11.3%
13 | CC(C)c1ncncc1C(=O)N1CCN(Cc2cscn2)CC1 | -12.5% | 13.5% | -16% | 21.4% | 10.7% | 2.03% | 5.03% | 5.44% | 6.93% | 23.2% | -8.1%
14 | O=C(c1cc(Cl)cc(Cl)c1)N1CCN(c2nccs2)CC1 | -2.62% | 13.7% | 5.26% | 6.34% | 0.588% | 10.4% | 19.2% | 0.362% | 4.3% | 20% | -10.5%
15 | CC(C)Sc1nnc(CCNC(=O)OC(C)(C)C)o1 | 1.34% | 4% | -0.0572% | 0.92% | -8.45% | 0.176% | 12.2% | 32.6% | -2.12% | -12.8% | -10.5%
16 | COc1cc(C(=O)N(Cc2ccc(F)cc2)C2CC2)cc2c1OCCO2 | 0.816% | 7.89% | 1.68% | -4.56% | 2.43% | 3.55% | 21.2% | 36.9% | 3.19% | 13% | -3.44%
17 | CCc1cc(NCCc2ccc(O)cc2)n2nccc2n1 | -0.557% | 5.48% | 93.2% | 6.39% | 2.35% | 25% | 9.58% | 46.2% | 3.23% | 15% | -4.87%
18 | O=C(c1ccccn1)N1CCc2c(nc(N3CCCC3)[nH]c2=O)C1 | -7.12% | 12.2% | 0.895% | 26.1% | 0.198% | -3.48% | 7.64% | 10.1% | 3.23% | 11.7% | -17.3%
19 | COC(=O)c1cc(C(=O)N2CCCCCC2)n(-c2ccccc2)n1 | -5.27% | 2.63% | 0.404% | 4.54% | -5.08% | 1.92% | -3.51% | 18.4% | 2.45% | 9.76% | -1.11%
20 | COc1cc(C)nc(N2CCN(C(=O)c3ccccc3C)CC2)n1 | -6.89% | 2.7% | -5.76% | 17.5% | 8.4% | -13.2% | 1.8% | 9.59% | 5.42% | 18.5% | -18.4%
